Source: PubChem BioAssay (Sanford-Burnham Center for Chemical Genomics)
This is a sample that favours compounds with a hit; in the whole collection about 4% have one here.
Peg3 promoter: reduces Peg3 promoter-driven luciferase expression in HeLa | HeLa PEG-Prom luciferase reporter, luminescence, overnight | hit rate 1.7% among 360,000 | inhibition, % at 20 µM;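 active means inhibition of at least 50% at 20 µM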
TROY NFkB inh: blocks TROY-dependent signaling in reporter cells | Q293 LMP1-TROYcd NF-kB luciferase reporter, 4 h | AID 1347056 | inhibition, % at 10 µM | hit rate 0.98% among 360,000;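 active means compounds whose plate-normalised and pattern-corrected inhibition of the luciferase reporter signal at the single screening dose is 50% or more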
CF NFkB inh: cystic fibrosis NF-kB activation inhibition; KKLEB NF-kB-GFP reporter, PAF-induced, GFP fluorescence overnight; inhibition, % at 5 µM; hit rate 0.86% among 360,000;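 active means at least 50% inhibition at 5 µM, scaled per plate between neutral and stimulator controls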;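 further: PAF is a Pseudomonas aeruginosa culture filtrate used as stimulus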
KKLEB tox: counter-screen for CF NF-kB inhibitors: cytotoxicity; KKLEB CF airway cells viability, ATPlite luminescence, overnight; active compounds read low; cells stimulated with P. aeruginosa culture filtrate; activity change (cytotoxicity), % at 5 µM; hit rate 0.36% among 360,000;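 active means corrected activity change at or below -50% at 5 µM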
HIF-2a block: blocks HIF-2a reporter activity | 786-0 RCC cells HIF-2a reporter, luciferase luminescence, overnight | inhibition, % at 18.8 µM | hit rate 0.72% among 360,000 | AID 624352;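 active means inhibition of the luminescence signal of 40% or more relative to plate controls, in a single-dose primary screen at 18.75 µM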
TWEAK Fn14 block: blocks TWEAK-Fn14 interaction in a reporter cell assay; TWEAK-stimulated Fn14 reporter cells, luciferase luminescence, 8 h; inhibition, % at 10 µM; hit rate 2% among 360,000; AID 1159606; in the data active means inhibition above about 50%
A number is an active result; 0 = inactive; - = no result given.

SMILES	Peg3 promoter	TROY NFkB inh	CF NFkB inh	KKLEB tox	HIF-2a block	TWEAK Fn14 block
CC(C)(C)c1ccc(Nc2n[nH]c3ccccc23)cc1	0	52.6	0	0	0	52.6
Cc1c(CN2CCC(Oc3ccc(C(=O)N4CCCCC4)cc3)CC2)cnn1C	0	0	0	0	0	0
Cc1ccc(CSc2nnc(SCC(=O)N/N=C/c3ccc(C(=O)O)cc3)s2)cc1	0	0	0	0	0	69
O=C(O)CSCc1nc2scc(-c3ccccc3)c2c(=O)[nH]1	0	0	0	0	0	0
c1ccc2c(c1)COc1c3ncccc3nn1-2	0	0	0	0	0	0
COc1ccc(C(=O)c2ccc(N3CCN(C(=O)c4ccc(F)cc4)CC3)c(F)c2)cc1Br	0	0	0	0	0	61
COc1cc(C(=O)Nc2ccc3c(c2)Cc2cc(NC(=O)c4cc(OC)c(OC)c(OC)c4)ccc2-3)cc(OC)c1OC	0	0	68	-77	0	0
COc1cc(C(=O)NC2CCN(C)CC2)ccc1Nc1ncc2c(n1)N(CCc1ccccc1)CCC(=O)N2C	0	0	0	0	0	0
Cc1ccc(S(=O)(=O)N(C(=O)c2ccco2)c2cc3sc(=O)oc3c3ccccc23)cc1	0	0	64	0	0	0
CCC(=O)OCC(=O)N=c1sccn1Cc1ccccc1Cl	0	0	0	0	0	0
CCCCC1CCC(C(=O)N(CCC(C)C)c2c(N)n(CCCC)c(=O)[nH]c2=O)CC1 (stereo not given)	98.2	0	0	0	0	0
CC(C)(C)NNC(=S)Nc1cccc(F)c1	0	0	0	0	0	0
CC(C)C(=O)N=C1NC(=O)CS1	0	0	0	0	0	0
CN(C)CCNC(=O)C(c1ccccc1)c1ccccc1	0	0	0	0	0	0
CC1(C(=O)NS(=O)(=O)c2ccc3c(c2)CCO3)CCN1C(=O)C1(c2ccc(Cl)cc2)CCC1 (stereo not given)	0	0	0	0	0	0
CC1(C)CC(=O)C2=C(C1)NC1=C(C(=O)c3ccccc31)C2c1ccc(Cl)cc1 (stereo not given)	0	93	0	0	0	109
O=C(Oc1c(Cl)cc(Cl)c2cccnc12)c1ccco1	56	58	0	0	0	86
O=C(NCCc1ccccc1)c1ccc([N+](=O)[O-])cc1	0	0	0	0	0	57.9
COc1cccc(-c2sc3ccc(OC)cc3c2-c2ccc(O)cc2)c1	0	0	0	0	0	0
Cc1cc2nnc(SCC(=O)NCC(c3ccccc3)N(C)C)n2c2ccccc12 (stereo not given)	0	0	0	0	0	0
CCCn1c(SCC(=O)N2CCc3ccccc3C2)nc(O)cc1=O	0	0	0	0	0	0
CCC(CC)c1nnc(NC(=O)CSCC(=O)Nc2cc(C)on2)s1	0	0	0	0	0	0
Cc1nc(/C=C/c2ccccc2)[nH]c(=O)c1-c1ccccc1	0	0	0	0	0	64
CC(=O)ON=C1C=CC(=C(C#N)c2ccccc2)C=C1	0	0	80	0	0	0
O=S(OCCN1CCOCC1)C(c1ccccc1)c1ccccc1 (stereo not given)	0	0	0	0	0	0
SMILES	Peg3 promoter	TROY NFkB inh	CF NFkB inh	KKLEB tox	HIF-2a block	TWEAK Fn14 block
O=C(Nc1nnc(SCC(=O)N2CCCc3ccccc32)s1)c1ccccc1	0	0	0	0	0	0
CCOC(=O)c1c(NC(=O)COc2cccc3c2CCN(C)C3=O)sc2c1CCC2	0	0	0	0	0	73
CCOc1cccc(-c2c(C(=O)N/N=C(\C)c3ccncc3)nnn2-c2nonc2N)c1	0	0	0	0	0	0
O=C(OCC(=O)c1c[nH]c2ccccc12)c1cccc(S(=O)(=O)N2CCCCCC2)c1	0	0	0	0	0	52
CC(C)NC(=O)c1nc2c(nnn2Cc2cccc(Cl)c2)c(=O)[nH]1	0	0	0	0	0	0
N#Cc1c(N)n(CCc2ccc(F)cc2)c2nc3ccccc3nc12	0	-	0	0	0	63
CC[C@]12c3[nH]c4ccccc4c3CCN1C(=O)C(CC(=O)NCC13CC4CC(CC(C4)C1)C3)C[C@@H]2C(=O)N1CCN(C(=O)c2ccco2)CC1 (stereo not given in full)	0	0	0	0	0	0
CN(CC(=O)Nc1ccc(N2CCOCC2)cc1)C(=O)CCNC(=O)c1ccc(Br)cc1	0	0	0	0	0	0
Cc1ccc(S(=O)(=O)N2CCCC2CNC(=O)c2ccc(F)c(F)c2)cc1 (stereo not given)	0	0	0	0	0	0
Cc1cccc(N(C(=O)CNC(=O)c2ccco2)C(C(=O)NCC2CCCO2)c2ccccc2)c1 (stereo not given)	0	0	0	0	0	67.0
CC[C@]12c3[nH]c4ccc(Cl)cc4c3CCN1C(=O)[C@@H](CC(=O)NCc1cccc(C(F)(F)F)c1)C[C@@H]2C(=O)N1CCN(C(=O)C2CC2)CC1	52	0	0	0	0	0
CC(C)n1c(SCC(=O)Nc2nc3ccccc3s2)nc2c1c(=O)n(C)c(=O)n2C	0	0	0	0	0	0
COc1cc(C(=O)NCC(c2ccco2)N2CCCC2)ccc1OCc1ccc(Cl)cc1Cl (stereo not given)	56	0	0	0	0	0
O=C(Cc1ccc(Cl)cc1)NCCc1c[nH]c2ccccc12	0	0	0	0	0	0
CCOc1ccc(-n2nnnc2-c2nc3ccccc3s2)cc1	0	62	70	-70	0	74
CCC(C)(C)c1ccc2c(c1)C(=O)c1ccccc1C2=O	0	0	0	0	0	61.1
CCN(CC)Cc1cc(Nc2c3ccccc3nc3c4ccccc4n(C)c23)cc(CN(CC)CC)c1O	102	0	0	0	0	0
S=C(NCC1CCCO1)c1ccc(Br)cc1 (stereo not given)	0	0	0	0	0	0
COc1ccc(N=C2C(=Nc3ccc(OC)cc3)N(c3ccccc3)C(=S)N2C(=O)c2ccc(Cl)cc2)cc1	0	0	0	0	0	66
CCc1nc2ccccc2c(C(=O)OCC(=O)Nc2cccc(S(=O)(=O)N3CCOCC3)c2)c1C	77	68	0	0	0	97
O=C(O)c1cc(-c2ccc(-c3c(-c4ccc5c(c4)OCO5)noc3-c3ccsc3)cc2)nc2ccccc12	0	0	0	0	0	56.7
CCCC(=O)OCC1CN(Cc2ccco2)S(=O)(=O)c2c(F)cccc2O1 (stereo not given)	0	0	0	0	0	0
COc1ccc(Cn2cc(CN(C)C3CN(Cc4cn(Cc5ccc(OC)cc5)nn4)S(=O)(=O)C3)nn2)cc1 (stereo not given)	-	0	-	-	0	0
CC1CCC(=C(C#N)c2nc(-c3cc4ccccc4oc3=O)cs2)CC1 (stereo not given)	0	0	0	0	0	54
O=C1c2cccc3cccc(c23)C(=O)N1CC1CCN(CC(O)COc2ccc3ccccc3c2)CC1 (stereo not given)	100.5	0	0	0	0	0
CC1=C(Nc2ccc(C(=O)O)cc2)C(=O)c2ccccc2C1=O	0	0	0	0	0	0
Cc1ccc(C(=O)N2CCN3C(=O)c4ccccc4C23c2ccc(Cl)cc2)cc1 (stereo not given)	0	0	0	0	0	0
Cc1cc(C(=O)CSc2nnc3c(Cl)cc(Cl)cn23)c(C)n1C	0	0	0	0	0	0
